Data published in PubChem BioAssay AID1259422 (The Scripps Research Institute Molecular Screening Center, 2018).
“And” between values parts separate entries of the source, which are not always exact repeats. Equal values may be shown once. Out of some 640,000 compounds screened, about 9,300 (1.5%) were called active. The list comes from a sample in which actives are over-represented; it also holds similar structures and randomly drawn compounds. A number with no mark means an inactive call. Cut-off read from the data, not from the text of the source: active = inhibition above about 32%; inactive = the rest.

Test: TEAD-YAP interaction inhibition, primary screen, TEAD-YAP interaction inhibitor project, luminescence, HEK-TIYL cells (AID 1259422);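 note: 0% = median of test compound wells and 100% = reference inhibitor wells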
Conditions: TEAD-Gal4/YAP UAS-luciferase luminescence, at 9.12 µM, hits give high values

Q: With `CC1CCCC(NC(=O)CCCn2nnc3ccccc3c2=O)C1C` (stereo not given) as the compound, how does the inhibition read?
A: -2.4%

Q: With `COc1cccc(-c2cnnc(N(C)CCC3CCOCC3)n2)c1` as the compound, how does the inhibition read?
A: -25.5%

Q: Which inhibition does the source give for `CCOC(=O)c1cccc(NC(=O)COc2ccccc2Br)c1` here?
A: 54.5% (active)

Q: For `CCOc1ccccc1NC(=O)c1ccc(F)c(S(=O)(=O)N2CCCC2)c1`, which inhibition is on record?
A: -2.89%

Q: Which inhibition does the source give for `O=C(NC1CCN(Cc2ccccc2)CC1)c1cccc(Nc2nccc3ccccc23)c1` here?
A: 2.07%

Q: For `CCOC(=O)c1c(NC(=O)CSc2nnc(CNC(=O)c3cccs3)n2-c2ccccc2OC)sc2c1CCCCC2`, which inhibition is on record?
A: 11.5%

Q: For `Cc1nc(NC(=O)CSc2nnc(-c3ccccc3)n2C)sc1C`, which inhibition is on record?
A: 9.15%

Q: With `CCOC(=O)c1sc2nc(C)nc(OCc3ccccc3C)c2c1C` as the compound, how does the inhibition read?
A: -7.17%

Q: With `Cc1ccc2cccc(NC(=O)c3cc4ccccc4o3)c2n1` as the compound, how does the inhibition read?
A: 12.1%

Q: Which inhibition does the source give for `NC(=O)c1sc2nc(C34CC5CC(CC(C5)C3)C4)ccc2c1N` here?
A: -1.93%

Q: With `c1ccc(-n2cnc3c(NCCN4CCOCC4)nc(Nc4ccc(-n5ccnc5)cc4)nc32)cc1` as the compound, how does the inhibition read?
A: 61.3% (active)

Q: For `O=C(CN1C(=O)/C(=C/c2ccccc2)Sc2ccccc21)N1CCCC1`, which inhibition is on record?
A: -1.18%

Q: Which inhibition does the source give for `CC(C)[C@@H](Cn1nnc2ccccc21)NC(=O)c1ccc(N2CCCCS2(=O)=O)cc1` here?
A: -3.11%

Q: For `Cc1cccc2nc(NC(=O)c3ccnn3C)sc12`, which inhibition is on record?
A: -7.31%

Q: For `CCOC(=O)C1=CN(C(C)C)C=C(C(=O)OCC)C1c1cccc([N+](=O)[O-])c1`, which inhibition is on record?
A: 4.81%

Q: For `COc1ccc(Cl)cc1NC(=S)NC(C)c1ccncc1` (stereo not given), which inhibition is on record?
A: 2.52%

Q: For `CSCCC(=O)Nc1nc2ccccc2[nH]1`, which inhibition is on record?
A: -12.9%

Q: Which inhibition does the source give for `CN(CC(=O)N1CCOCC1)c1ncnc2scc(-c3ccc(F)cc3)c12` here?
A: 2.08%

Q: For `COc1ccccc1N1CCN(c2c(-c3ccc(Cl)cc3)c(=O)c2=O)CC1`, which inhibition is on record?
A: 70.2% (active)

Q: For `CS(=O)(=O)N(CC(O)Cn1c2ccccc2c2ccccc21)c1ccccc1I` (stereo not given), which inhibition is on record?
A: -12.3%

Q: For `O=c1cc(-c2ccccc2)nc(NNc2ccccc2)[nH]1`, which inhibition is on record?
A: 2.03%

Q: For `Cc1cc(N2CCOCC2)nc(SCC(=O)N2CCCC2)n1`, which inhibition is on record?
A: 5.97%

Q: For `CN1CCN(c2ncn(-c3ccc(Nc4nccc(-c5ccc(NS(C)(=O)=O)cc5)n4)cc3)n2)CC1`, which inhibition is on record?
A: -0.18%

Q: For `CCC(C)NC(=O)Nc1cccc(Cl)c1C` (stereo not given), which inhibition is on record?
A: -4.8%

Q: Which inhibition does the source give for `COc1ccc(Cl)cc1Nc1nc(N2CCOCC2)c2ccccc2n1` here?
A: 15.6%

Q: With `COc1ccc(N2C(=O)CC(NNC(=O)c3ccccc3O)C2=O)cc1` (stereo not given) as the compound, how does the inhibition read?
A: 8.23%

Q: For `Cc1ccc(C2CC(=O)C3=C(C2)Nc2ccccc2N(C(=O)C(F)(F)F)C3c2cccc(Br)c2)cc1` (stereo not given), which inhibition is on record?
A: 7.36%

Q: For `COc1ccc(/C=C(/NC(=O)c2ccco2)C(=O)Nc2cccc(O)c2)cc1`, which inhibition is on record?
A: 0.64%

Q: For `O=C1NC(=S)S/C1=C/c1ccc(-c2ccc3c(c2)COC3=O)o1`, which inhibition is on record?
A: -7.22%

Q: Which inhibition does the source give for `O=C(CSc1nnc2ncccn12)N1CCCc2ccccc21` here?
A: -3.81%

Q: Which inhibition does the source give for `COc1cc(/C=N/NC(=O)c2cccs2)cc(OC)c1OC` here?
A: -55.4%

Q: With `COc1cc(Nc2nc(NCc3nc4ccccc4[nH]3)c3ncn(C(C)C)c3n2)cc(OC)c1OC` as the compound, how does the inhibition read?
A: 47.9% (active)

Q: With `COCCNc1cc(-c2ccc(F)cc2)nc(C)n1` as the compound, how does the inhibition read?
A: -31.9%

Q: Which inhibition does the source give for `Cc1ccc[n+](CC(=O)c2ccc(Cl)cc2)c1C` here?
A: 1.36%

Q: With `CCS(=O)(=O)c1ncc(Cl)c(C(=O)Nc2ccc(OC(F)F)cc2)n1` as the compound, how does the inhibition read?
A: -5.89%

Q: Which inhibition does the source give for `CN(c1ncnc2c1nc1n2CCCCC1)C1CCCCC1` here?
A: -48%

Q: Which inhibition does the source give for `NC(=O)C(C(N)=O)C1OC(=O)C(Cl)=C1Cl` (stereo not given) here?
A: 0.04%

Q: Which inhibition does the source give for `COc1ccc(-c2nc(Nc3cc(Oc4ccccc4)cc([N+](=O)[O-])c3)c3ccccc3n2)cc1OC` here?
A: -13.1%

Q: Which inhibition does the source give for `COc1ccc(CC(=O)Nc2ccc(-c3cn4c(C)csc4n3)cc2)cc1` here?
A: -12.5%

Q: For `COc1ccc(-n2c(C)cc(C(=O)COC(=O)COc3ccccc3C=O)c2C)cc1`, which inhibition is on record?
A: 5.99%

Q: For `COc1ccc(/C=C2/SC(=O)N(CCCC(=O)Nc3ccc(C(=O)O)cc3)C2=O)cc1`, which inhibition is on record?
A: 80.5% (active)

Q: Which inhibition does the source give for `CC(Oc1ccc(Cl)cc1Cl)C(=O)Nc1ccc(C(=O)O)cc1` (stereo not given) here?
A: 11.5%

Q: For `COc1cc(C(=O)N/N=C/c2cccs2)cc(OC)c1OC`, which inhibition is on record?
A: 61.3% (active)

Q: For `Cc1ccccc1NC(=O)CCC(=O)OCC(=O)c1ccc([N+](=O)[O-])cc1`, which inhibition is on record?
A: 7.47%

Q: Which inhibition does the source give for `CC1CN(Cc2cccc3ncccc23)Cc2ccccc2O1` (stereo not given) here?
A: -3.29%

Q: Which inhibition does the source give for `CCN1C(=O)S/C(=C/c2cc(C)n(-c3cccnc3)c2C)C1=O` here?
A: 50.4% (active)

Q: Which inhibition does the source give for `Clc1ccccc1-c1noc(-c2ccc(-c3ccccc3)cc2)n1` here?
A: 6.4%

Q: For `Fc1ccccc1CSc1nc(NCC2CCCO2)c2ccccc2n1` (stereo not given), which inhibition is on record?
A: 0%

Q: Which inhibition does the source give for `CCCOCc1c[nH]c(=O)[nH]c1=O` here?
A: -4.81%

Q: Which inhibition does the source give for `N#CC1=C(SCC(=O)OCc2ccccc2)NC(=O)CC1c1ccc(F)cc1` (stereo not given) here?
A: 6.22%

Q: For `c1ccc(-c2ncn[nH]2)c(Nc2ccnc(Nc3ccc(N4CCOCC4)cc3)c2)c1`, which inhibition is on record?
A: 44% (active)

Q: With `Cc1cccc(NC(=O)c2ccc(C)c(S(=O)(=O)N3CCCC3)c2)c1` as the compound, how does the inhibition read?
A: -31.9%

Q: Which inhibition does the source give for `Cc1ccc(S(=O)(=O)N(C(=O)NC(=O)Nc2ccccc2Cl)c2ccc(Cl)cc2)cc1` here?
A: -3.29%

Q: For `COc1ccc(-c2nc(NCCOc3ccccc3)nc(OC)n2)cc1`, which inhibition is on record?
A: -21.8%

Q: Which inhibition does the source give for `COc1c(C)c2c(c(O)c1C/C=C(\C)CCC(=O)O)C(=O)OC2` here?
A: 39.5% (active) and 67.1% (active)

Q: Which inhibition does the source give for `COc1ccc(S(=O)(=O)/N=C2/C=C(Nc3ccc(O)cc3)C(=O)c3ccccc32)cc1` here?
A: 99.3% (active)

Q: Which inhibition does the source give for `Cc1ccc2oc(=O)c3cnn(CC(=O)N4CCN(c5cccc(Cl)c5)CC4)c3c2c1` here?
A: 0.74%

Q: Which inhibition does the source give for `O=C(/C=C/c1ccc2c(c1)OCCO2)c1ccc(O)cc1` here?
A: 63.9% (active)

Q: With `CC(C)(C)C(=O)Nc1scc(-c2ccc(Br)cc2)c1C(=O)O` as the compound, how does the inhibition read?
A: 38.7% (active)

Q: For `Cc1sc2nc3n(c(=O)c2c1C)N=C(c1cccs1)CS3`, which inhibition is on record?
A: 50.3% (active)

Q: For `CCOc1cc(CN2CCC(C(=O)NCCc3ccccc3)CC2)ccc1O`, which inhibition is on record?
A: -8.29%

Q: With `Cc1ccccc1-n1c(SCC(=O)NNC(=O)c2ccco2)nnc1-c1cccnc1` as the compound, how does the inhibition read?
A: -12%

Q: For `COc1ccccc1CN(Cc1cc2cccc(C)c2n2nnnc12)C(=O)C1CC1`, which inhibition is on record?
A: 6.49%

Q: Which inhibition does the source give for `Cc1ncn(-c2ccc(Nc3nccc(N4CCc5[nH]ncc5C4)n3)cc2)n1` here?
A: 49.9% (active)

Q: Which inhibition does the source give for `Cc1cccc(Cn2c(NCc3ccc4c(c3)OCO4)nc3c2c(=O)n(C)c(=O)n3C)c1` here?
A: 3.24%

Q: For `Cc1ccc(CCNC(=O)CCCNS(=O)(=O)c2ccc3c(c2)CCC(=O)N3)cc1`, which inhibition is on record?
A: 1.68%

Q: For `Cn1c(SCC(=O)c2ccc([N+](=O)[O-])cc2)nnc1C(F)(F)F`, which inhibition is on record?
A: 4.67%

Q: With `COc1ccc(Nc2cc(=O)oc3ccccc23)cc1` as the compound, how does the inhibition read?
A: 36.2% (active)

Q: For `Cc1cnc(-c2c(C)noc2C)nc1Nc1ccc(N2CCOCC2)cc1`, which inhibition is on record?
A: -11.4%

Q: For `COc1ccc(NC(=S)Nc2ccccc2C(C)=O)cc1`, which inhibition is on record?
A: 8.25%

Q: Which inhibition does the source give for `COc1cc(NC(=O)c2sc3[nH]c(=O)c(C(=O)O)cc3c2N)c(OC)cc1Cl` here?
A: -5.84%

Q: Which inhibition does the source give for `CCCCC(=O)NC(c1ccc(OC)cc1)c1cc([N+](=O)[O-])c2cccnc2c1O` (stereo not given) here?
A: 7.56%

Q: With `CC1=C(C#N)C(c2ccccc2Br)C2=C(CC(c3ccccc3)CC2=O)N1` (stereo not given) as the compound, how does the inhibition read?
A: 37.1% (active)

Q: Which inhibition does the source give for `Cc1ccc(NC(=O)CCn2cccc2)c(C)c1` here?
A: -10.1%

Q: For `CCOc1cc(-c2nc3sc4c(c3c(=O)[nH]2)CCCC4)cc(Br)c1OCc1ccccc1F`, which inhibition is on record?
A: -1.86%

Q: With `CCc1ccc(N/C(N)=N/c2nc(C)cc(C)n2)cc1` as the compound, how does the inhibition read?
A: 23.8%

Q: Which inhibition does the source give for `COc1ccc(-c2cc(C(=O)NC3CCCC(C)C3C)c3ccccc3n2)cc1` (stereo not given) here?
A: 1.88%

Q: With `CONC(=O)c1ccc(C(=O)c2cc(OC)ccc2OC)cc1` as the compound, how does the inhibition read?
A: 35.8% (active)

Q: With `Cc1ccc(C2C=C(c3ccc(C(C)C)cc3)Nc3nnnn32)cc1` (stereo not given) as the compound, how does the inhibition read?
A: -3.93%

Q: Which inhibition does the source give for `COc1ccc(NC(=O)CNC(=O)Cn2cnc3sc(C)cc3c2=O)c(OC)c1` here?
A: 7.78%

Q: For `COc1ccc(CNCc2cc(-c3ccccc3)cn3nnnc23)cc1`, which inhibition is on record?
A: 16%

Q: Which inhibition does the source give for `O=C1CCC(=O)N1CC(=O)N(Cc1ccccn1)c1nc2ccccc2s1` here?
A: 18.1%

Q: For `Nc1nc(Nc2ccc(N3CCOCC3)cc2)cc(-c2ccc3[nH]ccc3c2)n1`, which inhibition is on record?
A: -4.34%

Q: For `COc1ccc2c(c1)CC(C(=O)Nc1nc3ccc(-c4cn[nH]c4C)cc3s1)CO2` (stereo not given), which inhibition is on record?
A: 53.5% (active)

Q: Which inhibition does the source give for `CCN1CCN(CC(=O)NCc2ccccc2Cl)C(=O)C1=O` here?
A: 2.39%

Q: With `CC(=O)Nc1cccc(-c2nc3cccnc3s2)c1` as the compound, how does the inhibition read?
A: -43.1%

Q: With `CCNCC(=O)Nc1ccc(NC(C)=O)cc1` as the compound, how does the inhibition read?
A: 5.37%

Q: Which inhibition does the source give for `COc1cccc(Nc2nnc(Cc3ccc(Cl)cc3)c(=O)[nH]2)c1` here?
A: 7.31%

Q: For `O=C(COC(=O)CCN1C(=O)C2CC=CCC2C1=O)Nc1ncc(Cl)cc1Cl` (stereo not given), which inhibition is on record?
A: 5.49%

Q: Which inhibition does the source give for `CCC1CCCCN1C(=O)Cn1c2ccccc2c(=O)c2cc(C)ccc21` (stereo not given) here?
A: -3.07%

Q: For `COc1cccc(C(=O)NC(c2cccc([N+](=O)[O-])c2)c2cc(Cl)c3cccnc3c2O)c1` (stereo not given), which inhibition is on record?
A: 7.94%

Q: Which inhibition does the source give for `CC(=O)Nc1nc(-c2ccc(C)c(C)c2)cs1` here?
A: -61.1%

Q: With `Oc1ccc(-c2cnc3c(NCc4ccco4)nccn23)cc1` as the compound, how does the inhibition read?
A: -72.4%

Q: For `O=[N+]([O-])c1ccccc1S(=O)(=O)Nc1cccc2cccnc12`, which inhibition is on record?
A: 32.8% (active)

Q: Which inhibition does the source give for `COC(CNc1cc(-c2cccc(C(F)(F)F)c2)nc(-c2ccncc2)n1)OC` here?
A: 14.2%
